The list is not random: actives were taken first. Their share in the collection is about 6.2%.
HCMV inh = blocks human cytomegalovirus replication; HFF cells, HCMV-luciferase reporter, 72 h; hits give low values; hit rate 4.5% among 410,000; activity change, negative = inhibition, % at 57.5 µM; in the data active means activity change below about -60%; inconclusive means no clear call, values can overlap the other calls; inactive means above about -39%
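Screen run at 2 compound doses on HFFs infected with reporter HCMV, MOI 1 PFU/cell. Luciferase activity from cell lysates at 72 h post infection gave inhibition relative to buffer-only and Salinomycin wells.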
Marburg entry inh = Marburg virus entry inhibition. Marburg virus pseudotyped entry inhibition, cell reporter. hit rate 1.8% among 300,000. AID 540276. Potency, µM (top dose mostly 37.8 µM), for inactives: top-dose activity change, negative = inhibition, hits mostly inhibitors; calls by dose curve; tested in HEK293 cells; further: potency means the concentration at half of the fitted maximal effect
LASV entry inh = Lassa virus entry inhibition | Lassa virus pseudotype entry inhibition, cell reporter | Potency, µM (top dose mostly 37.9 µM), without a hit: at the top dose activity change, negative = inhibition, most hits filed as inhibitors | AID 540256 | hit rate 1.2% among 300,000; calls by dose curve; tested in HEK293 cells; further: potency means the concentration at half of the fitted maximal effect; nearly all actives have a fitted effect of over 50% in size
FMDV inh = foot and mouth disease virus antiviral activity. FMDV antiviral cell-based qHTS. Potency, µM (titrated, usually from 57.9 µM), for inactives: at the top dose activity change, negative = inhibition, usual class: inhibitors. hit rate 1.2% among 410,000. AID 1159524; calls by dose curve; tested in HEK293T cells; further: read-out not given here; potency means the concentration at half of the fitted maximal effect; nearly all actives have a fitted effect of over 45% in size
* hit, by the source's call; ? = inconclusive; nt = no result given; + = active, no number; [ ] = another dose, or the depositor's remark. On the % scale 0 is the no-effect control and ±100 the full control effect.

SMILES	HCMV inh	Marburg entry inh	LASV entry inh	FMDV inh
NC(=S)n1[nH]c(-c2ccc([N+](=O)[O-])cc2)c(N=Nc2ccccc2[N+](=O)[O-])c1=O	-39	nt	nt	-15%
O=C(CSc1nnc(-c2c[nH]c3ccccc23)o1)N1c2ccccc2CCc2ccccc21	-89*	?	?	nt
O=c1[nH]c(=S)[nH]cc1Oc1ccc(Br)cc1Br	51	?	-5%[46.1 µM]	-7%
COC(=O)C1=CN(c2ccc3c(c2)OCO3)C(N)=C(C#N)C1c1ccccc1 (stereo not given)	9	nt	nt	7%
COC(=O)C1=C2CCO[C@H]2[C@@H]2[C@@H](C)[C@H](OC)c3ccccc3[C@@H]12	nt	?	-6%[14.3 µM]	nt
Cc1noc(C)c1S(=O)(=O)N1CCC(C(=O)N2CCN(c3cccc(C(F)(F)F)c3)CC2)CC1	?	2%[46.1 µM]	1%[46.1 µM]	?
CC(=O)Nc1ccc(NC2=Nc3ccccc3N3C2=Nc2c(c(C)nn2-c2ccccc2)C3c2ccccc2)cc1 (stereo not given)	-99*	?	?	10µM*
CCC[C@H]1[C@@H](NC(=O)Nc2cccc(C(F)(F)F)c2)CC[C@@]23CCCN2C(=O)CCC[C@@H]13	-6	nt	nt	nt
O=C(Nc1nc2ccccc2[nH]1)c1ccccc1OC(F)F	80	?	?	-39%
c1ccc(C2=Nn3c(nnc3-c3cc(-c4ccccc4)n[nH]3)SC2)cc1	-28	?	16µM*	?
Cc1cc(N2CCN(C)CC2)nc2ccc(NC(=O)Nc3ccccc3Br)cc12	-95*	nt	?	19%
Cc1ccccc1-c1nn2c(=O)cc(CN3CCN(C(=O)c4ccc(C(C)(C)C)cc4)CC3)nc2s1	25	nt	11%[46.1 µM]	0%
COc1ccc(CCNC(=O)c2ccc3nc(N4CCOCC4)sc3c2)cc1OC	34	nt	nt	-19%
CCc1ccc(-c2cc(C(F)(F)F)n3nc(C(=O)Nc4cnn(Cc5ccc(C)cc5)c4)cc3n2)s1	nt	9.2µM*	?	-19%
C=CCc1cc(C(=O)N2CCCCC2)ccc1O	-71*	-15%	16%	-20%
CCOc1ccc(CNC(=O)C2Cc3ccccc3N2C(=O)CC)cc1OC (stereo not given)	10	nt	-10%[46.1 µM]	7%
Cc1cnc(NC(=O)CCCc2nc3ccccc3s2)s1	-101*	?	?	13%
O=C(Nc1ccc2ccccc2c1)C(C1CC1)n1c(=O)c(-c2cc3ccccc3[nH]2)nc2ccccc21 (stereo not given)	3	nt	nt	-19%
O=C(Nc1cccc2c1CCCC2)c1cc(C2CCCCN2C(=O)c2cccs2)on1 (stereo not given)	-20	nt	nt	-5%
COc1cc2c(cc1OC)C(C)N(C(=S)NC(=O)c1ccccc1)CC2 (stereo not given)	-61*	-3%[46.1 µM]	-15%	?
CC(=O)Nc1ccc(C2C(=O)c3ccccc3C2=O)cc1	140	1%	-11%	20µM*
Cc1nc(-c2ccccc2)sc1C(=O)/C=C/c1ccc(Cl)cc1	-18	7%[46.1 µM]	-8%	25µM*
CCn1c(COc2ccc(=O)n(-c3ccccc3)n2)nnc1SCc1ccc(C)cc1	-14	-10%	?	-13%
Cc1c(C)n(Cc2ccccc2)c2ccc(C(=O)OCCCN(C)C)cc12	-63*	10µM*	?	-8%
CCOc1ccc(C2C(=O)N(C3CCCCCC3)CC(=O)N2Cc2ccccc2)cc1OC (stereo not given)	?	nt	-15%[46.1 µM]	-19%
SMILES	HCMV inh	Marburg entry inh	LASV entry inh	FMDV inh
Cc1ccc(OCCCCn2nnc3sc4c(c3c2=O)CCC(C)C4)cc1 (stereo not given)	4	-4%[46.1 µM]	?	-24%
Cc1nn(CC(=O)NCc2ccc(F)cc2)c2ccccc12	23	-8%[46.1 µM]	0%[46.1 µM]	15%
O=C(NC(Cc1ccccc1)c1nc2ccccc2[nH]1)c1ccc(Cl)c([N+](=O)[O-])c1 (stereo not given)	26	?	-20%	?
CCN1CCN(C(=O)c2cnn(-c3ccc(F)cc3F)c2C2CCN(C(=O)OC(C)(C)C)CC2)CC1	+	nt	-23%[46.1 µM]	-7%
CC1=C(C(=O)N2CCN(c3cccc(Cl)c3)CC2)C2(CCCCC2)OC1=O	12	nt	2%[46.1 µM]	-29%
COc1cccc(C(C(=O)NC(C)(C)C)N(CC(C)C)C(=O)CCC(=O)Nc2cc(C)on2)c1OC (stereo not given)	20	?	-19%[46.1 µM]	-15%
Cc1ccc(C#N)c(SCc2nnc(-c3ccc(Cl)cc3)o2)n1	-91*	2.1µM*	?	20µM*
CCNc1c(NC(=O)c2cc(OCC)c(OCC)c(OCC)c2)c(=O)oc2ccccc12	3	2%[46.1 µM]	-10%[46.1 µM]	-15%
CCOc1ccccc1/C=N/Nc1ccnc(=O)[nH]1	-99*	?	?	22%
Cc1ccc(S(=O)(=O)c2nnn3c2nc(Nc2ccc(C(C)C)cc2)c2sccc23)cc1C	6	nt	?	-25%
CCN(CC)C(=O)CSc1nc2c(sc(=S)n2-c2ccccc2)c(=O)n1-c1ccc(OC)c(OC)c1	-68*	nt	nt	-19%
O=C(NCCc1nnc2n1CCN(Cc1ccccn1)CC2)c1ccc(F)cc1	nt	nt	nt	-1%
C/C(=N\NC(=O)c1cc(-c2cccnc2)nc2ccccc12)c1ccccc1O	-102*	10µM*	?	30%
COc1cc(OC)c(C2Oc3nc(SC)nnc3-c3ccccc3N2C(C)=O)cc1OC (stereo not given)	12	5%	nt	12%
Cc1ccc(/C=C/C(=O)c2c(C)nc3ccccn23)cc1	-88*	?	-29%	-10%
Cc1cc(Nc2nc3ccccc3c3nnc(C)n23)ccc1Br	-5	nt	19%[46.1 µM]	-21%
O=C(Nc1cccc(F)c1)N1CCCC2(CCN(C(=O)c3cc(C(F)(F)F)cc(C(F)(F)F)c3)CC2)C1	nt	nt	nt	-5%
CCCCNC(=O)c1nc2cc(C)c(C)cc2nc1-c1cccc(OC(F)(F)F)c1	25	nt	nt	nt
Cc1cccc(/C=C2/S/C(=N/N=C3\CC4CCC3(C)C4(C)C)NC2=O)c1 (stereo not given)	-7	?	14µM*	?
CC1CCN(c2nc3c(c(=O)n(C)c(=O)n3C)n2Cc2ccccc2)CC1	-31	-23%	7.3µM*	nt
O=C(NNC1=Nc2cccc3cccc1c23)c1ccc(Br)cc1	-62*	?	-16%[46.1 µM]	0%
Cc1cccn2c(=O)c3cc(C(=O)NC4CCCC4)c(=N)n(CC4CCCO4)c3nc12 (stereo not given)	-38	-1%[46.1 µM]	17%	-7%
Cc1ccc(S(=O)(=O)N2C[C@@H]3CCCC[C@@H]3[C@@H](C)[C@H]2c2cn(Cc3ccccc3)c3ncccc23)cc1	-86*	nt	nt	-25%
CC(C)(C)OC(=O)N(CCc1ccccc1)Cc1cccc(OCc2cccc(NC(=O)c3ccccc3)c2)c1	-36	nt	nt	-15%
CCCCNc1c(-c2cccc(-c3ccc(OC)cc3)c2)nc2cc(C)ccn12	-102*	nt	nt	25µM*
SMILES	HCMV inh	Marburg entry inh	LASV entry inh	FMDV inh
Cc1c(C)n(CCN(C)C)c2ccc(C(=O)OCCN(C)C)cc12	-10	nt	nt	-16%
CCOC(=O)Cc1ncccc1C(=O)Nc1ccc(Oc2ccccc2)cc1	-98*	?	12%	-8%
O=[N+]([O-])c1cc(S(=O)(=O)N2CCCC2)ccc1N/N=C/c1ccccn1	27	?	6%	-15%
COc1ccc(/C=C/c2cc(C(=O)O)c3ccccc3n2)cc1	-6	?	?	2.8µM*
Cc1ccccc1C(=O)NCC(=O)Nc1ccc(C)c(S(=O)(=O)N2CCCCCC2)c1	-12	?	?	35µM*
Cc1ccc(NC(=O)c2ccc(Cl)c(S(=O)(=O)N3CCCCCC3)c2)nc1	-68*	-18%[46.1 µM]	-30%	?
N#Cc1cc(-c2ccccc2)[nH]c1-c1nccc2ccccc12	?	nt	nt	28µM*
